According to PubChem BioAssay (NCI):
About 79,000 compounds went through this panel and 15% of them were active in at least one assay; those are over-represented in the sample as a whole. No stated cut-off is given here; in the data, active means growth inhibition above about 70%; inactive means the rest.

How the values were obtained:
[1] = NCI Yeast Anticancer Drug Screen. Data for the rad50 strain (AID 155);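 further: 0% = growth of vehicle-only cultures of the same strain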; conditions: S. cerevisiae rad50 strain growth inhibition; at 50.0 µM; hits give high values
Summary of the method: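 A DNA repair-deficient yeast mutant serves as the test organism; compound-induced growth inhibition is calculated against vehicle-treated cells.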

[2] = NCI Yeast Anticancer Drug Screen. Data for the mec2-1 strain (AID 157); conditions: S. cerevisiae mec2-1 strain, at 50.0 µM, hits give high values
Summary of the method: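 Cells of the genetically defined mec2-1 yeast strain are incubated with test compound. Inhibition of growth is calculated against vehicle-treated controls.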

[3] = NCI Yeast Anticancer Drug Screen. Data for the sgs1 mgt1 strain (AID 161);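 further: 0% = growth of cultures given vehicle only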; conditions: S. cerevisiae sgs1 mgt1 strain, at 50.0 µM, hits give high values
Summary of the method: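 Test agents were incubated with a DNA-repair-mutant yeast strain. Growth was then read and compared against vehicle-treated controls.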

[4] = NCI Yeast Anticancer Drug Screen. Data for the cln2 rad14 strain (AID 165);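 further: 0% = growth equal to vehicle treated cultures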; conditions: S. cerevisiae cln2 rad14 strain, at 50.0 µM, hits give high values
Summary of the method: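 The screen exposed genetically defined yeast (cln2 rad14) to test compounds and scored growth inhibition relative to vehicle-treated controls.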

[5] = NCI Yeast Anticancer Drug Screen. Data for the bub3 strain (AID 167); conditions: S. cerevisiae bub3 mutant strain, at 50.0 µM, hits give high values
Summary of the method: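 Inhibition values come from growth of compound-treated mutant yeast normalised to vehicle-treated controls.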

[6] = NCI Yeast Anticancer Drug Screen. Data for the mlh1 rad18 strain (AID 175); conditions: S. cerevisiae mlh1 rad18 strain growth inhibition; at 50.0 µM; hits give high values
Summary of the method: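 Compound-treated yeast growth, normalised to vehicle controls. Strain bears defined DNA repair mutations.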

Measured: growth inhibition

CN(Cc1c(O)ccc2ccccc12)Cc1c[nH]c2ccccc12
inactive: [1] 20.4% | [2] -13.8% | [3] 0.5% | [4] -46.5% | [5] 6.9% | [6] 13.4%

CCOC(=O)CCC(C(=O)OCC)N1C(=O)c2ccccc2C1=O (stereo not drawn)
inactive: [1] 1% | [2] 6.75% | [3] 8.25% | [4] 11.8% | [5] 23.8% | [6] -1.7%

CN1C(=O)C(CCCN=C(N)N)NC1=S (stereo not drawn)
inactive: [1] -13.7% | [2] -2.4% | [3] -6.65% | [4] -12.2% | [5] -2.45% | [6] -13.6%

O=C[C@H](O)CO
inactive: [1] 26.4% | [2] -20.1% | [3] 17.2% | [4] -1.8% | [5] 8.8% | [6] 17.4%

O=[N+]([O-])c1ccccc1SSc1ccccc1[N+](=O)[O-]
inactive: [1] -20.4% | [2] -15.6% | [3] -36.5% | [4] -1.85% | [5] -46.4% | [6] -18.6%

CC(=O)NNc1nc(C)c(C(=O)NNC(=O)C(=O)Nc2ccc([N+](=O)[O-])cc2[N+](=O)[O-])s1
inactive: [1] 6.45% | [2] -5.65% | [3] -30.9% | [4] 32.9% | [5] 24.1% | [6] 14.8%

COC(=O)CCC(CCC(=O)O)([N+](=O)[O-])[N+](=O)[O-]
inactive: [1] 2.05% | [2] -5.65% | [3] -6.3% | [4] -36.4% | [5] -12.1% | [6] -11.8%

CCOC(=O)CC(NC(=O)CC(N)C(=O)O)C(=O)OCC (stereo not drawn)
inactive: [1] 7.15% | [2] 3% | [3] -2.7% | [4] -1.25% | [5] -0.3% | [6] -3.25%

C=CC(O)C1OC2OC(C)(C)OC2C2OC(C)(C)OC12 (stereo not drawn)
inactive: [1] -2.75% | [2] 13.2% | [3] 2.7% | [4] -32.8% | [5] 21.4% | [6] 5.45%

CC(=O)N1C(Nc2nccs2)CCN1c1ccccc1 (stereo not drawn)
inactive: [1] -43.8% | [2] -64.5% | [3] -21% | [4] 3.1% | [5] -6.75% | [6] -34.2%

Cc1cc(N2CCCCC2)nc(N2CCCCC2)c1C#N
inactive: [1] -4.2% | [2] -20.2% | [3] 27.7% | [4] 14.6% | [5] 35.9% | [6] 13.8%

CCCCCCCOC(=O)COc1ccc(Cl)cc1Cl
inactive: [1] 11.1% | [2] 9.05% | [3] 10.8% | [4] 1.25% | [5] 9.8% | [6] 4.9%

CC1OC2(CC(OCc3ccccc3)C1OCc1ccccc1)OCCO2 (stereo not drawn)
inactive: [1] -10.9% | [2] -3.85% | [3] -8.7% | [4] -4.8% | [5] 21.6% | [6] -31.9%

O=c1c2cc3c(cc2[nH]c2ncccc12)OCO3
inactive: [1] -12.8% | [2] 0.65% | [3] 2.85% | [4] 13.8% | [5] -2.55% | [6] 26.3%

[N-]=[N+]=NC12CC3CC4C5CC(CC41)CC2[C@H]5C3
inactive: [1] 13.1% | [2] -5.35% | [3] -6.1% | [4] -0.55% | [5] -17.1% | [6] -14.4%

C=C(CBr)CCCCC
inactive: [1] 65.1% | [2] 23.3% | [3] 62.6% | [4] 14.1% | [5] 29.8% | [6] 0.55%

Nc1nc(Cl)cc(NCC(O)CO)n1 (stereo not drawn)
inactive: [1] 7.55% | [2] 2.35% | [3] -1.45% | [4] 6.65% | [5] -0.25% | [6] -2.55%

O=C(Oc1ccc2ccccc2c1)c1ccccc1
inactive: [1] 28.4% | [2] 4.4% | [3] 28.4% | [4] 21.9% | [5] 2.7% | [6] 10.1%

CSCCC(NC(C)=O)C(C)=O (stereo not drawn)
inactive: [1] 5.75% | [2] -9.35% | [3] -3.55% | [4] -21.3% | [5] -7.15% | [6] 7.9%

CC1CCC(OC(=O)CC#N)CC1 (stereo not drawn)
inactive: [1] -2.15% | [2] -7.2% | [3] -2.3% | [4] 3.45% | [5] 2.35% | [6] -6.15%

Oc1cccc2nc3cc(CN4CCOCC4)c(CN4CCOCC4)cc3nc12
inactive: [1] 8.35% | [2] -18.4% | [3] -1.05% | [4] 2.7% | [5] -26.1% | [6] -4%

CC(C)OC(=O)Oc1ccccc1Cl
inactive: [1] -18.5% | [2] -21.1% | [3] -13.6% | [4] -6.9% | [5] -3.35% | [6] -22.4%

COc1ccccc1NC(=O)CC(=O)N1N=C(N2c3ccccc3Sc3ccccc32)CC1c1ccccc1 (stereo not drawn)
inactive: [1] 2.55% | [2] 3.2% | [3] -2.15% | [4] 22.7% | [5] 12.4% | [6] -66.5%

COc1cccc2c1c1ccc3c(c1n2C)C(=O)C=CC3=O
inactive: [1] 23.6% | [2] 22.6% | [3] 21.9% | [4] 11.2% | [5] 4.85% | [6] 20.6%

CCOC(=O)C(CCN(C)C)(CCN(C)C)c1ccccc1
inactive: [1] -6.3% | [2] -2.75% | [3] 21.6% | [4] -30.2% | [5] -13% | [6] -2.75%

CCCCC(C(N)=O)C(C)(C)C(=O)O (stereo not drawn)
inactive: [1] -6% | [2] -0.45% | [3] 4.9% | [4] -21.2% | [5] 9.85% | [6] -1.75%

Cc1cccc(NS(=O)(=O)c2ccc3c(c2)OCCOCCOCCOCCO3)c1
inactive: [1] 1.65% | [2] -11.1% | [3] 7.05% | [4] -28% | [5] -11.4% | [6] -9.45%

CC(=O)OC(NC(=O)c1cc(C)cc(C)c1)c1ccncc1 (stereo not drawn)
inactive: [1] -2.05% | [2] -3.05% | [3] -0.75% | [4] -8.1% | [5] 4.6% | [6] 1.25%

Cn1c(C(=O)NN)cc2cc(OCc3ccccc3)ccc21
inactive: [1] 30.1% | [2] 5.75% | [3] 7.2% | [4] 4.55% | [5] 13.2% | [6] 2.4%

C=[N+](CNC(=O)CNC(=O)C(Cc1ccc([N+](=O)[O-])cc1)NC(=O)OC(C)(C)C)C(=O)CNC(=O)C(Cc1ccc([N+](=O)[O-])cc1)NC(=O)OC(C)(C)C (stereo not drawn)
inactive: [1] -23.1% | [2] -28% | [3] -29.4% | [4] 3.3% | [5] -12.2% | [6] -18.8%

O=C(/C=C/c1ccccc1)NC(=S)Nc1ccccc1F
inactive: [1] 12.1% | [2] -3.1% | [3] -23.9% | [4] -12.4% | [5] 29.7% | [6] 20.6%

NC(=O)C1=CNCCC1
inactive: [1] -1.15% | [2] -6.05% | [3] -6.35% | [4] 12.3% | [5] 10.7% | [6] 14.7%

CC(C)(C)c1cc(C(=O)O)c2c(c1)C(=O)OC2(c1ccccc1)c1ccccc1C(=O)O (stereo not drawn)
inactive: [1] 29.1% | [2] 7.6% | [3] 5.6% | [4] 9.95% | [5] 8.75% | [6] 31.2%

CC1CCCCN1C(CC(=O)c1ccccc1)C(=O)c1ccccc1 (stereo not drawn)
inactive: [1] 21.4% | [2] 24.1% | [3] 8.55% | [4] 17.1% | [5] 18.4% | [6] 38.7%

C=CCc1nc2c([nH]1)c(=O)n(C)c(=O)n2C
inactive: [1] 33.5% | [2] -2.2% | [3] 37.6% | [4] 11.7% | [5] -6.8% | [6] 18.6%

C/C=C/C(=O)N(CC)c1ccccc1
inactive: [1] 37.2% | [2] -2.25% | [3] 10.8% | [4] -8.35% | [5] 2.9% | [6] 33.8%

C=C1CC[C@H]2C(=O)OC(c3ccoc3)C[C@]2(C)C/C=C\C=C/1C(=O)OC (stereo partly drawn)
inactive: [1] -10.8% | [2] -11.7% | [3] -19.8% | [4] -6% | [5] -27.2% | [6] -22.6%

O=C1CCC(=O)N1n1c(Cc2ccc(Cl)cc2)n[nH]c1=O
inactive: [1] 17.4% | [2] 8.5% | [3] 19.1% | [4] 4.85% | [5] 12.8% | [6] -44.6%
